Test results from PubChem BioAssay AID686978 (National Center for Advancing Translational Sciences (NCATS), 2013).
The whole screen tested about 420,000 compounds, of which about 64,000 (15%) were called active. Not shown: some 27% with an inconclusive outcome. Not all results are given here. Values without a mark were called inactive. The call rests on the fitted dose curve; in most records, active means well fitted inhibition curve with a large enough effect; inconclusive means small, poorly fitted or top-dose-only effect; inactive means flat fitted curve, though single readings scatter.

Experiment: qHTS for Inhibitors of human tyrosyl-DNA phosphodiesterase 1 (TDP1): qHTS in cells in absence of CPT; further: nearly all actives have a fitted effect of over 55% in size
Details: DT40 Tdp1-/- hTDP1 cells, no CPT, ATP luminescence, 48 h; activity change, negative = growth inhibition: at 46.2 µM (top of the series)
Method in brief: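 Readout: luminescence from CellTiter-Glo after 30 min in the dark at RT. Cells: DT40 Tdp1-/- with stable hTDP1, 400/well. Exposure: compounds alone, ≥48 hr, 37 °C.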
On the % scale 0 is the no-effect control and ±100 the full control effect; potency means the concentration at half of the fitted maximal effect.

For `Brc1ccc(C2CC(c3ccccc3)=Nc3ccccc3N2)cc1` (stereo unspecified), the Potency was 23.1 µM (active).
With `COc1ccc(-c2nc(Cn3c(=O)cc(C)c4c(C)nn(-c5ccccc5)c43)c(C)o2)c(OC)c1` the Potency was 20.6 µM (active).
For `CC1CCN(C2=NC(=O)/C(=C/c3cn[nH]c3-c3ccccc3)S2)CC1`, the Potency was 14.6 µM (active).
With `Cc1cc(OCCCN2CCN(Cc3ccccc3)CC2)ccc1[N+](=O)[O-]` the Potency was 11.6 µM (active).
With `Cc1ccccc1N1CCN(CCCOc2ccc3c(C)cc(=O)oc3c2)CC1` the Potency was 16.4 µM (active).
In the case of `Cc1cc(OCCCCOc2ccc(C#N)cc2)ccc1[N+](=O)[O-]`, the Potency is reported as 8.2 µM (active).
In the case of `O=C1/C(=C\c2ccc(O)cc2)CCC1CNc1ccc(Cl)cc1` (stereo unspecified), the Potency is reported as 3.26 µM (active).
With `CC1=NN(C(N)=S)C(=O)C1N=Nc1cc(Cl)ccc1Cl` (stereo unspecified) the Potency was 3.66 µM (active).
For `CC1CCN(C(=O)c2ccc(CSc3ccc(Cl)cc3)cc2)CC1`, the Potency was 16.4 µM (active).
For `CCOC(=O)CSC1=N/C(=C/c2ccc(-n3cncn3)cc2)C(=O)N1C(C)=O`, the Potency was 11.6 µM (active).

Compared with `CNC(=S)N1N=C(c2ccccc2)CC1c1ccc(Br)cc1` (stereo unspecified), `COc1ccc(S(=O)(=O)Nc2c(C)n(C)n(-c3ccccc3)c2=O)cc1` is higher in “activity change, negative = growth inhibition” value: -23% for the first, -0.229% for the second.

First: CCCC(=O)Nc1cccc(NC(=S)NC(=O)C(C)Oc2ccc(Cl)cc2Cl)c1 (stereo unspecified)
Second: COc1cc(NC(=O)COC(=O)CSc2ccc3ccccc3c2)c(C)cc1[N+](=O)[O-]
The “activity change, negative = growth inhibition” value of the first is lower: -24.7% for the first, -20.6% for the second.

First: CC(Cc1cccs1)NC(=O)c1cccc(Cl)c1 (stereo unspecified)
Second: O=C(Oc1cccc(C(=S)N2CCOCC2)c1)c1cccc(Cl)c1
The “activity change, negative = growth inhibition” value of the first is lower: -29.3% for the first, -8.76% for the second.

First: Cc1noc(C)c1S(=O)(=O)N(C)C[C@H]1Oc2ccc(NC(=O)C3CC3)cc2C(=O)N([C@H](C)CO)C[C@@H]1C
Second: COc1ccc(S(=O)(=O)N(C)C[C@@H]2Oc3ccc(NS(=O)(=O)c4cn(C)cn4)cc3C(=O)N([C@@H](C)CO)C[C@@H]2C)cc1
The “activity change, negative = growth inhibition” value of the first is lower: -17.6% for the first, 2.75% for the second.

First: COc1ccc(-c2nc(Cn3c(=O)cc(C)c4c(C)nn(-c5ccccc5)c43)c(C)o2)cc1OC
Second: Cc1ccc(-c2nc(Cn3c(=O)cc(-c4ccccc4)c4c(C)nn(C)c43)c(C)o2)cc1
The “activity change, negative = growth inhibition” value of the first is higher: 5.82% for the first, -4.46% for the second.

First: O=C1N=C(N2CCOCC2)S/C1=C\C=C/c1ccccc1
Second: Cc1c(Br)c([N+](=O)[O-])nn1CC(=O)N1CCN(Cc2ccccc2)CC1
The “activity change, negative = growth inhibition” value of the first is lower: -25.6% for the first, 2.31% for the second.

Going from `Cc1nc2nc(C)c(NS(=O)(=O)c3ccc(C(C)(C)C)cc3)c(=O)n2[nH]1` to `Cc1cc(OCC(=O)Nc2c(C)n(C)n(-c3ccccc3)c2=O)ccc1[N+](=O)[O-]`, the “activity change, negative = growth inhibition” value rises from -14.5% to 1.98%.

Going from `CC(=O)c1ccc(OC(=O)N2CCOCC2)cc1` to `O=C(c1cc(COc2ccc(F)cc2F)on1)N1CCOCC1`, the “activity change, negative = growth inhibition” value rises from -11.9% to 3.74%.

First: Cc1ccc(CN(C)Cc2cc(=O)oc3cc(C)c(Cl)cc23)cc1
Second: CCc1cc(=O)oc2cc(OCC(=O)N3CCCc4ccccc43)ccc12
The “activity change, negative = growth inhibition” value of the first is higher: 0.563% for the first, -0.399% for the second.

First: Cn1c(N)c(C(=O)COC(=O)c2ccc3ccccc3c2)c(=O)n(C)c1=O
Second: Cc1ccc(OCC(=O)Oc2ccccc2[N+](=O)[O-])cc1
The “activity change, negative = growth inhibition” value of the first is lower: -16.8% for the first, 0.798% for the second.

Compared with `Cc1ccccc1N1CCN(CCCN2C(=O)C3CCCCN3C2=O)CC1` (stereo unspecified), `CC[C@@H]1CCCCc2ccccc2[C@@H](C(=O)C[C@H](O)CC(C)=O)OC1=O` is higher in “activity change, negative = growth inhibition” value: -19.9% for the first, -13.8% for the second.

Compared with `Cc1cc(OCC(=O)NC2CCN(C)CC2)ccc1[N+](=O)[O-]`, `COc1ccc(CC(NC(C)=O)C(=O)NC2CCN(C(=O)c3ccc(Cl)cc3)CC2)cc1` (stereo unspecified) is lower in “activity change, negative = growth inhibition” value: -1.1% for the first, -5.27% for the second.

Compared with `Cc1ccccc1CSc1nnc(-c2ccccn2)n1N`, `C=CCn1c(COc2ccccc2C)nnc1SCC(=O)O` is higher in “activity change, negative = growth inhibition” value: -17.6% for the first, 2.03% for the second.

First: CN(Cc1ccccc1)S(=O)(=O)c1nnc(NC(=O)c2ccccc2F)s1
Second: O=C(NCc1ccco1)C1CCCN1S(=O)(=O)c1ccccc1C(F)(F)F (stereo unspecified)
The “activity change, negative = growth inhibition” value of the first is higher: -2.67% for the first, -18.2% for the second.

Going from `COCCCNC(=O)C1CC(=O)N(CCc2ccc(F)cc2)C1` (stereo unspecified) to `COC(=O)C1C(=O)NCC1c1ccc(C)cc1` (stereo unspecified), the “activity change, negative = growth inhibition” value falls from 2.99% to -5.08%.

Going from `O=[N+]([O-])c1ccc(NCCCO)c(C(F)(F)F)c1` to `CO/N=C(\N)c1ccc([N+](=O)[O-])cc1`, the “activity change, negative = growth inhibition” value falls from -14.2% to -16.8%.

Going from `CCCNC(=O)C(=O)Nc1cc2c3c(c1)CCC(=O)N3CCC2` to `CCCC(=O)N1CCC1(C)C(=O)Nc1ccc(-n2cncn2)cc1` (stereo unspecified), the “activity change, negative = growth inhibition” value falls from 4.33% to -2.82%.

First: Cc1[nH]n(C(N)=S)c(=O)c1N=Nc1ccc(Cl)cc1Cl
Second: Cc1cc(C)c(C#N)c(Nc2cccc(Br)c2)n1
The “activity change, negative = growth inhibition” value of the first is higher: -0.416% for the first, -1.59% for the second.

First: Cc1cc(C)c(C#N)c(N2CCC(C(N)=O)CC2)n1
Second: CCOC(=O)CSc1nc(C)cc2c1C(=O)OC2
The “activity change, negative = growth inhibition” value of the first is lower: -0.105% for the first, 9.81% for the second.

Going from `O=C(c1ccc(CSc2ccccc2)cc1)N1CCCCCC1` to `C#CCOCCOCCOCCNc1nc(N2CCN(C(=O)C([C@@H](C)O)n3cc([C@@H](N)CCCCN)nn3)CC2)nc(N2CCN(C(=O)[C@H](CCCCN)n3cc(CN)nn3)CC2)n1` (stereo partly specified), the “activity change, negative = growth inhibition” value rises from -26.1% to -15%.

For `CC(C)(C)OC(=O)CNC(=O)c1[nH]cnc1C(=O)N[C@@H](CCCCN)C(=O)OC(C)(C)C`, the “activity change, negative = growth inhibition” value was -11.3%.
